Experimental data: PubChem BioAssay AID2685 (National Center for Advancing Translational Sciences (NCATS), 2010)
In all, about 320,000 compounds went through this assay and about 2,100 (0.66%) were called active. Roughly 53% stayed inconclusive and do not appear here. This is one part of a sample in which actives are shown more often than they occur. The call rests on the fitted dose curve; in most records, active means well fitted inhibition curve with a large enough effect in the signal ratio, with a control signal flat (not every such curve was filed as active); inconclusive means small, poorly fitted or top-dose-only effect, or effect the other way, or a change in a side signal; inactive means flat fitted curve, though single readings scatter; the % refers to the signal ratio.

Test: qHTS Assay for Lipid Storage Modulators in Drosophila S3 Cells;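 on cell number change: cells counted by Cell Tracker Red CMTPX staining in the red channel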; on lipid storage change, negative = inhibition: on the % scale 0 is the no-effect control and ±100 the full control effect
Settings: BODIPY lipid droplet fluorescence, 18-24 h, cells fed with added oleic acid; cell number change: measured here: cell count max response; series mostly up to 46.1 µM; lipid storage change, negative = inhibition: at the top concentration
Outline: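 Drosophila S3 cells got compounds at several concentrations plus oleic acid (400 uM solution). Laser-scanning cytometry with 488 nm excitation read lipid droplets at 500-530 nm and cells at 575-640 nm. Percent activity was relative to 20 uM Triacsin C.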
Potency means the concentration at half of the fitted maximal effect.

SMILES	lipid storage change, negative = inhibition	cell number change [%]	Potency	outcome
CN(C(=O)c1ccc(F)c(S(=O)(=O)N2CCOCC2)c1)C1CCCCC1	24.8% (inactive)	0.139		
O=[N+]([O-])c1cccc(CN(CCO)Cc2ccccc2)c1		-9.58	13 µM (active)	
COC(=O)[C@@]12CCCCN1[C@H](c1ccc(SC3CCCCC3)cc1)[C@H]1C(=O)N(C)C(=O)[C@H]12				inactive
O=c1[nH]c2ccccc2nc1/C=C/c1ccc(F)cc1		28.9	9.2 µM (active)	
O=C(O)c1ccc(N2C(=O)CC(N3CCN(c4cccc(Cl)c4)CC3)C2=O)cc1 (stereo not drawn)	9.41% (inactive)	-9.85		
COCc1nnc(NS(=O)(=O)c2ccc(F)cc2)s1	6.26% (inactive)	-4.6		
Cc1ccc(-c2nn(CC(=O)NC(C)c3ccccc3)c(=O)c3ccccc23)cc1 (stereo not drawn)				inactive
CS(=O)(=O)N(CC(=O)N1CCN(c2ccccc2F)CC1)C1CCCCC1	-6.61% (inactive)	-9.38		
O=C1CC(=O)N(CCc2ccccc2)C(=O)N1CCc1ccccc1	2.21% (inactive)	-9.18		
CSc1nc(-c2ccc(C)cc2)nc(C(Cl)Cl)n1	7.05% (inactive)	10.6		
CC(=O)c1cccc(NC(=O)NC2CCCCCCC2)c1	10.8% (inactive)			
Cc1ccnc(NC(=O)CCC(=O)N(CC(=O)NC(C)(C)C)Cc2ccc3c(c2)OCO3)c1		-17.5	23.1 µM (active)	
Cc1cccc(C)c1NC(=S)N(Cc1ccco1)C1CCN(C(C)C)CC1	4.29% (inactive)	1.59		
COc1ccc(/C=C2\CCc3ccccc3C2=O)cc1O		-1.8		inactive
Oc1[nH]c2ccccc2c1N=Nc1ccc(C(F)(F)F)cn1	-3.49% (inactive)	-7.88		
COc1ccc(-n2c(C)cc(C(=O)NC3CCCCC3)c2C)cc1	-14.2% (inactive)	-26.1		
COc1ccc(-n2c(=O)c(CCC(=O)N(C)Cc3ccccc3C)nc3ccccc32)cc1	-8.19% (inactive)	24.8		
O=C(NCc1ccccc1)C(c1ccccc1)N(C(=O)c1csnn1)C1CC1 (stereo not drawn)	-16.2% (inactive)	0.427		
COCCN1C(=O)N[C@H](c2cccc(C(F)(F)F)c2)C(C(=O)OC)=C1C	-4.45% (inactive)	3.4		
O=C(O)CCc1ccc(-c2ccc(Br)cc2)n1Cc1ccco1		-8.78	6.51 µM (active)	
CCOc1ccc(C(C)=O)cc1CN1C(=O)NC2(CCCCC2C)C1=O (stereo not drawn)	17.5% (inactive)	-2.29		
CCCS(=O)(=O)N1CCC(C(=O)NCC2CCCO2)CC1 (stereo not drawn)				inactive
COc1ccc(C)cc1NC(=O)C1CCN(S(=O)(=O)c2cccc3nonc23)CC1		15.9	3.66 µM (active)	

SMILES	lipid storage change, negative = inhibition	cell number change [%]	Potency	outcome
CC1=C(C(=O)Nc2ccccc2)C(c2cccs2)NC(=O)N1 (stereo not drawn)	5.69% (inactive)	-4.1		
CCn1c(=O)n(CC)c2cc(N3CCCC3)c(NC(=O)c3cc(Cl)ccc3OC)cc21		-12.8	5.8 µM (active)	
COc1ccc(CCNC(=O)CN(C)S(=O)(=O)c2cccc3nsnc23)cc1OC	1.44% (inactive)	0.234		
N#Cc1ncc(Cc2ccccc2)nc1C#N		-22.9	7.31 µM (active)	
O=C(COC(=O)/C=C/c1cccs1)Nc1ccccc1Cl	-2.77% (inactive)	11.7		
COC(=O)[C@H](CC(C)C)NC(=O)N1CCCCC1C (stereo partly drawn)	-12.3% (inactive)	-11.4		
Cc1nn(-c2ccccc2)c2[nH]c(=O)c(CNc3ccc(N4CCOCC4)cc3)cc12		-0.634		inactive
Cc1ccccc1NC(=O)c1sc(Cl)nc1C				inactive
C/C(Cn1nnc([N+](=O)[O-])n1)=N\NC(=O)c1ccc(C)cc1	-2.12% (inactive)	24.7		
COc1cccc(OCc2cc(C(=O)N3CCC(c4ccncc4)CC3)no2)c1			4.11 µM (active)	
COc1cccc(N(C(=O)CS(=O)CC(=O)Nc2ccc(F)cc2)C(C(=O)NC2CCCCC2)c2cccs2)c1 (stereo not drawn)	-10.8% (inactive)	-4.8		
CCCCN(C(=O)c1cccc(S(=O)(=O)N2CC(C)OC(C)C2)c1)c1c(N)n(CC(C)C)c(=O)[nH]c1=O (stereo not drawn)	17% (inactive)			
Cc1cc(OCC(=O)NCc2ccncc2)c2c(C)c(C)c(=O)oc2c1		8.73		inactive
Cc1ccc(OCc2nc(C#N)c(N3CCCCC3)o2)cc1		15.9		inactive
CC(C)n1cnnc1SCC(=O)Nc1cccc(S(=O)(=O)N(C)c2ccccc2)c1	-18.9% (inactive)	-11.3		
CCc1ccc(Nc2cnn(C34CC5CC(CC(CC(=O)O)(C5)C3)C4)c(=O)c2Cl)cc1	7.65% (inactive)	8.4		
O=C(c1ccc(CS(=O)c2cccc(Cl)c2)o1)N1CCN(c2ccccn2)CC1 (stereo not drawn)		-26.2	18.4 µM (active)	
Cc1ccc(NC(=O)CCc2c(C)[nH]c(=O)c(C#N)c2C)cc1		16.2		inactive
COc1ccccc1OCc1cc(C(=O)N2CCCC(OCc3cccnc3)C2)no1 (stereo not drawn)	-8.97% (inactive)	8.19		
CC1CC(c2ccccc2)=Nc2ccccc2N1 (stereo not drawn)		13.7	0.82 µM (active)	
COc1ccc(C(c2nnnn2C(C)(C)C)N2CCN(C(=O)c3ccco3)CC2)cc1 (stereo not drawn)		15.4		inactive
Cc1ccc2nc(-c3cccc(S(=O)(=O)N4CC(C)OC(C)C4)c3)cn2c1 (stereo not drawn)		-15.5	16.4 µM (active)	
